# Experimental data: PubChem BioAssay (Tox21)
# Values without a mark were called inactive. Inconclusive results are not listed. Where a call stands in place of a potency, no number is given. Active and inactive are the calls of the source. Unless noted, calls come from the whole dose curve; as a rule, active = well fitted curve in the direction sought with a large enough effect in the repeat runs; inconclusive = weak or mixed curves; inactive = no such curve, though single readings can be large; an effect the other way counts as inactive or inconclusive.
# Assays:
# [1] = qHTS assay for small molecule agonists of the p53 signaling pathway - cell viability (AID 651633; calls by dose curve;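 note: p53RE-bla HCT reporter cells with a stable beta-lactamase p53 reporter; series mostly up to about 83 µM; nearly all actives have a fitted effect of over 30% in size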)
# Outline: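 Viability counter-read: CellTiter-Glo luminescence (30 min, room temperature) in the same p53RE-bla plates. These plates had been exposed to compounds for 16 h at 37 C.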
# [2] = qHTS assay for small molecule disruptors of the mitochondrial membrane potential - cell viability (AID 720634; calls by dose curve; note: nearly all actives have a fitted effect of over 20% in size; note: potency is the fitted concentration of half-maximal effect)
# Outline: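 Same-well counter-screen: following the MMP dye addition, CellTiter-Glo was added to 1 hr compound-treated HepG2 cells and luminescence read after 30 min at room temperature.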
# [3] = qHTS assay for small molecule disruptors of the mitochondrial membrane potential (AID 720635); note: potency is the fitted concentration of half-maximal effect
# Outline: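 Mitochondrial membrane potential tracked with Mito-MPS dye, red aggregates (ex 540/em 590 nm) against green monomers (ex 490/em 535 nm). Compound treatment 1 hr at 37C, dye 30 min in HepG2.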
# [4] = qHTS assay to test for compound auto fluorescence at 590 nm (red) in HepG2 cells (AID 720674)
# Outline: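 1 hr compound incubation on HepG2 cells, 37 C, 5% CO2; plate read ex 540 nm / em 590 nm; intensities reported as Rose Bengal sodium equivalents.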
# [5] = qHTS assay to test for compound auto fluorescence at 460 nm (blue) in HEK293 cells (AID 720678)
# Outline: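 Blue-channel (Ex/Em 405/460 nm) intensity measured in HEK293 cultures after overnight compound exposure at 37C; signal expressed relative to triamterene. Cells plated 2,000 per well in 10% dialyzed FBS medium and allowed 4-5 hr to attach.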
# [6] = qHTS assay to test for compound auto fluorescence at 535 nm (green) in HEK293 cells (AID 720680)
# [7] = qHTS assay to test for compound auto fluorescence at 460 nm (blue) in HEK293 cell free culture (AID 720681)
# Outline: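 Blue fluorescence (Ex 405/Em 460 nm, triamterene-equivalent) was read immediately after pin transfer of compound or DMSO into medium (DMEM, 10% FBS) without cells.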
# [8] = qHTS assay to test for compound auto fluorescence at 535 nm (green) in HEK293 cell free culture (AID 720682)
# Outline: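 Intrinsic compound fluorescence is measured in culture medium containing 10% FBS, with excitation at 485 nm and detection at 535 nm, referenced to fluorescein.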
# [9] = qHTS assay to test for compound auto fluorescence at 590 nm (red) in HEK293 cell free culture (AID 720683)
# Outline: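 Red-channel autofluorescence of compounds in culture medium (DMEM, 10% FBS), no cells, measured at 540/590 nm. Rose Bengal sodium is the reference fluorophore for equivalence.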
# [10] = qHTS assay to test for compound auto fluorescence at 590 nm (red) in HepG2 cell free culture (AID 720684)
# Outline: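 No cells present: MEM + 10% FBS only. Compound pinned in, red label read (540/590 nm). Activity = fluorescence equivalent to Rose Bengal sodium.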
# [11] = qHTS assay to test for compound auto fluorescence at 460 nm (blue) in HepG2 cell free culture (AID 720685)
# Outline: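 Cell-free plates of MEM plus 10% FBS received 23 nL compound or DMSO vehicle; blue-channel (405/460 nm) intensity scored against triamterene as reference fluorophore.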
# [12] = qHTS assay to test for compound auto fluorescence at 535 nm (green) in HepG2 cell free culture (AID 720686)
# [13] = qHTS assay to test for compound auto fluorescence at 460 nm (blue) in HepG2 cells (AID 720687)
# Outline: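 Blue-channel autofluorescence (Ex/Em 405/460 nm, triamterene-equivalent) was measured after 1 hr compound exposure at 37 C, 5% CO2. Cells were HepG2, plated overnight at 37 C in MEM plus 10% FBS.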
# [14] = qHTS assay for small molecules that induce genotoxicity in human embryonic kidney cells expressing luciferase-tagged ATAD5 (AID 651632); note: nearly all actives have a fitted effect of over 15% in size
# Outline: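 Test compounds were delivered by pin tool onto HEK293T reporter cells (2,000/well) expressing ATAD5 fused to luciferase. After 16 hr at 37C, 5% CO2, Amplite was added for 30 min at room temperature and luminescence was measured.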
# [15] = qHTS assay for small molecules that induce genotoxicity in human embryonic kidney cells expressing luciferase-tagged ATAD5 - cell viability (AID 651634; calls by dose curve; note: nearly all actives have a fitted effect of over 25% in size; note: potency is the fitted concentration of half-maximal effect)
# Outline: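 Quantitative high-throughput format. HEK293T cells expressing ATAD5 fused to luciferase were plated at 2,000 cells/well and treated 15.5 hr with compound versus DMSO. Viability was determined by fluorescent live-cell protease substrate, 30 min at 37C.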
# [16] = qHTS assay to test for compound auto fluorescence at 535 nm (green) in HepG2 cells (AID 720675)
# [17] = molecular target: Glucocorticoid receptor (Homo sapiens) (UniProt P04150); assay: qHTS assay to identify small molecule agonists of the glucocorticoid receptor (GR) signaling pathway (AID 720691; active = well fitted activation curve with a large enough effect in the signal ratio in the repeat runs, not every such curve was filed as active; the % refers to the signal ratio)
# Chain of Glucocorticoid receptor (Homo sapiens) (P04150 whole entry, looked up): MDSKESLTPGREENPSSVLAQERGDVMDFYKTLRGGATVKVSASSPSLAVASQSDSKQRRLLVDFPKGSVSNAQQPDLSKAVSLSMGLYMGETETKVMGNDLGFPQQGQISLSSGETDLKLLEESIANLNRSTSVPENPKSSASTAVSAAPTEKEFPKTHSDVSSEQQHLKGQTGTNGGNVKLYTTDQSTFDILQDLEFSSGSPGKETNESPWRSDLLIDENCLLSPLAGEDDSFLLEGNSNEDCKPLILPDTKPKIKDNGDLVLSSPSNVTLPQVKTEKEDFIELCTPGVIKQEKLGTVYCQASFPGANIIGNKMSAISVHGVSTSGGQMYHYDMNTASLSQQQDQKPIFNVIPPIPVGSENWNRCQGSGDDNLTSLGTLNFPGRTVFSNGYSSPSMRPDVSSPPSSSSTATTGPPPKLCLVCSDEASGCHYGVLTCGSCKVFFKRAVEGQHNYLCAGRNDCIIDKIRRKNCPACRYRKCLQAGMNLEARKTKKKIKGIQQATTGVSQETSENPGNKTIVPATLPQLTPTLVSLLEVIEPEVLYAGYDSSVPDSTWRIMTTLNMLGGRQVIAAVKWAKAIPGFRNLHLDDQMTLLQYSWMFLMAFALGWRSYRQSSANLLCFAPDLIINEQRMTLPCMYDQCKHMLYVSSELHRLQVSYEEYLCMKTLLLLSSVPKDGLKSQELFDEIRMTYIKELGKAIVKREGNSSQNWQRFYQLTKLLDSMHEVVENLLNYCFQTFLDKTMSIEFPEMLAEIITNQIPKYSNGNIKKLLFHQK
# Outline: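 A HeLa cervical cancer line expressing GR and a glucocorticoid response element-driven beta-lactamase gene is treated with compounds for 18 h; LiveBLAzer B/G FRET substrate is then applied and fluorescence read.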
# [18] = qHTS assay to test for compound auto fluorescence at 590 nm (red) in HEK293 cells (AID 720679)
# Outline: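 Red-channel autofluorescence (Ex/Em 540/590 nm; Rose Bengal sodium reference) was measured after overnight 37C, 5% CO2 exposure of attached HEK293 cells, 2,000 per well in medium with 10% dialyzed FBS.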
# [19] = molecular target: Glucocorticoid receptor (Homo sapiens) (UniProt P04150); assay: qHTS assay to identify small molecule antagonists of the glucocorticoid receptor (GR) signaling pathway (AID 720692; active = well fitted inhibition curve with a large enough effect in the signal ratio in the repeat runs, not every such curve was filed as active; the % refers to the signal ratio)
# Outline: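 GRE-bla HeLa line, dex-stimulated (5 nM final). Compound exposure 18 h, 37 C. Beta-lactamase FRET read after 2 h RT substrate.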
structure (smiles),measurement,setting,value
O=C=Nc1ccc(Cl)cc1,Potency,[1],inactive
same,Potency,[2],21.7 µM (active)
same,Potency,[3],0.172 µM (active)
same,outcome,[4],inactive
same,outcome,[5],inactive
same,outcome,[6],inactive
same,outcome,[7],inactive
same,outcome,[8],inactive
same,outcome,[9],inactive
same,outcome,[10],inactive
same,outcome,[11],inactive
same,outcome,[12],inactive
same,outcome,[13],inactive
c1cc2ccc3cccc4ccc(c1)c2c34,Potency,[14],inactive
same,Potency,[15],inactive
same,outcome,[4],inactive
same,outcome,[16],inactive
same,outcome,[5],inactive
same,outcome,[6],inactive
same,outcome,[7],inactive
same,outcome,[8],inactive
same,outcome,[9],inactive
same,outcome,[10],inactive
same,outcome,[11],inactive
same,outcome,[12],inactive
same,outcome,[13],inactive
same,outcome,[17],inactive
CCOP(=S)(Oc1ccc([N+](=O)[O-])cc1)c1ccccc1 (centres undefined),Potency,[15],inactive
same,Potency,[3],21.7 µM (active)
same,outcome,[4],inactive
same,outcome,[16],inactive
same,outcome,[5],inactive
same,outcome,[6],inactive
same,outcome,[7],inactive
same,outcome,[8],inactive
same,outcome,[9],inactive
same,outcome,[10],inactive
same,outcome,[11],inactive
same,outcome,[12],inactive
same,outcome,[13],inactive
BrCC(Br)C1CCC(Br)C(Br)C1 (centres undefined),Potency,[1],inactive
same,Potency,[15],inactive
same,Potency,[2],inactive
same,Potency,[3],27.2 µM (active)
same,outcome,[4],inactive
same,outcome,[16],inactive
same,outcome,[5],inactive
same,outcome,[18],inactive
same,outcome,[6],inactive
same,outcome,[7],inactive
same,outcome,[8],inactive
same,outcome,[9],inactive
same,outcome,[10],inactive
same,outcome,[11],inactive
same,outcome,[12],inactive
same,outcome,[13],inactive
same,outcome,[17],inactive
CCCCC(O)(Cn1cncn1)c1ccc(Cl)cc1Cl (centres undefined),Potency,[14],inactive
same,Potency,[3],54.4 µM (active)
same,outcome,[4],inactive
same,outcome,[16],inactive
same,outcome,[5],inactive
same,outcome,[18],inactive
same,outcome,[6],inactive
same,outcome,[7],inactive
same,outcome,[8],inactive
same,outcome,[9],inactive
same,outcome,[10],inactive
same,outcome,[11],inactive
same,outcome,[12],inactive
same,outcome,[13],inactive
same,outcome,[17],inactive
O=C1C(=O)c2cccc3cccc1c23,Potency,[1],inactive
same,Potency,[15],54.4 µM (active)
same,Potency,[3],54.4 µM (active)
same,outcome,[4],inactive
same,outcome,[5],inactive
same,outcome,[18],inactive
same,outcome,[6],inactive
same,outcome,[7],inactive
same,outcome,[8],inactive
same,outcome,[9],inactive
same,outcome,[10],inactive
same,outcome,[11],inactive
same,outcome,[12],inactive
same,outcome,[13],inactive
O=S1OC[C@@H]2[C@H](CO1)[C@]1(Cl)C(Cl)=C(Cl)[C@@]2(Cl)C1(Cl)Cl (some centres undefined),Potency,[14],inactive
same,Potency,[15],inactive
same,outcome,[4],inactive
same,outcome,[16],inactive
same,outcome,[5],inactive
same,outcome,[6],inactive
same,outcome,[7],inactive
same,outcome,[8],inactive
same,outcome,[9],inactive
same,outcome,[10],inactive
same,outcome,[11],inactive
same,outcome,[12],inactive
same,outcome,[13],inactive
same,outcome,[17],inactive
CCCCC(CC)COP(=O)(Oc1ccccc1)Oc1ccccc1 (centres undefined),Potency,[14],inactive
same,Potency,[15],inactive
same,outcome,[4],inactive
same,outcome,[16],inactive
same,outcome,[5],inactive
same,outcome,[18],inactive
same,outcome,[6],inactive
same,outcome,[7],inactive
same,outcome,[8],inactive
same,outcome,[9],inactive
same,outcome,[10],inactive
same,outcome,[11],inactive
same,outcome,[12],inactive
same,outcome,[13],inactive
same,outcome,[17],inactive
same,Potency,[19],inactive
Cl/C=C\C[N+]12CN3CN(CN(C3)C1)C2,Potency,[1],inactive
same,Potency,[15],inactive
same,Potency,[2],inactive
same,Potency,[3],inactive
same,outcome,[4],inactive
same,outcome,[16],inactive
same,outcome,[5],inactive
same,outcome,[18],inactive
same,outcome,[6],inactive
same,outcome,[7],inactive
same,outcome,[8],inactive
same,outcome,[9],inactive
same,outcome,[10],inactive
same,outcome,[11],inactive
same,outcome,[12],inactive
same,outcome,[13],inactive
same,outcome,[17],inactive
CCOP(=S)(OCC)Oc1cc(Cl)c(Br)cc1Cl,Potency,[14],inactive
same,Potency,[15],inactive
same,outcome,[4],inactive
same,outcome,[16],inactive
same,outcome,[5],inactive
same,outcome,[18],inactive
same,outcome,[6],inactive
same,outcome,[7],inactive
same,outcome,[8],inactive
same,outcome,[9],inactive
same,outcome,[10],inactive
same,outcome,[11],inactive
same,outcome,[12],inactive
same,outcome,[13],inactive
Nc1ccc([N+](=O)[O-])cc1[N+](=O)[O-],Potency,[1],inactive
same,Potency,[15],15 µM (active)
same,Potency,[2],inactive
same,Potency,[3],29.9 µM (active)
same,outcome,[4],inactive
same,outcome,[16],inactive
same,outcome,[5],inactive
same,outcome,[18],inactive
same,outcome,[6],inactive
same,outcome,[7],inactive
same,outcome,[8],inactive
same,outcome,[9],inactive
same,outcome,[10],inactive
same,outcome,[11],inactive
same,outcome,[12],inactive
same,outcome,[13],inactive
Clc1ccc(C(OCCN2CCCCC2)c2ccccc2)cc1 (centres undefined),Potency,[1],inactive
same,Potency,[15],inactive
same,Potency,[2],inactive
same,"fluorescence, relative to Rose Bengal",[4],-0.716% [at 18.6 µM]
same,"fluorescence, % of fluorescein control",[16],-0.0264% [at 18.6 µM]
same,"fluorescence, % of triamterene",[5],0.0368% [at 18.6 µM]
same,"fluorescence, % of fluorescent control",[18],0.965% [at 18.6 µM]
same,"fluorescence, % of fluorescein",[6],-0.14% [at 18.6 µM]
same,"fluorescence, % of fluorescent control",[7],-0.141% [at 18.6 µM]
same,activity change,[8],-0.263% [at 18.6 µM]
same,"fluorescence, % of fluorescent control",[9],0.321% [at 18.6 µM]
same,"fluorescence, % of Rose Bengal",[10],0.0745% [at 18.6 µM]
same,"fluorescence, % of fluorescent control",[11],0.0001% [at 18.6 µM]
same,"fluorescence, % of fluorescein control",[12],-0.0362% [at 18.6 µM]
same,"fluorescence, % of fluorescent control",[13],0.1% [at 18.6 µM]
same,Potency,[19],inactive
Cc1c(F)c(F)c(COC(=O)C2C(/C=C(\Cl)C(F)(F)F)C2(C)C)c(F)c1F (centres undefined),Potency,[15],inactive
same,Potency,[2],inactive
same,Potency,[3],30.6 µM (active)
same,outcome,[4],inactive
same,outcome,[16],inactive
same,outcome,[5],inactive
same,outcome,[18],inactive
same,outcome,[6],inactive
same,outcome,[7],inactive
same,outcome,[8],inactive
same,outcome,[9],inactive
same,outcome,[10],inactive
same,outcome,[11],inactive
same,outcome,[12],inactive
same,outcome,[13],inactive
